Our source for the Potency, activity, negative = cell killing and max response values is PubChem BioAssay (NCATS).

Unmarked numbers belong to inactive results. Records with an inconclusive call do not appear. Activity calls are given as the source filed them. Unless noted, the call rests on the fitted dose curve; in most records, active means well fitted curve in the direction sought with a large enough effect; inconclusive means small, poorly fitted or top-dose-only effect, or another doubt; inactive means no such curve, though single readings can be large; an effect the other way counts as inactive or inconclusive.

The test system of assay [1] is Es-2. The assay is described as follows: Primary qHTS to identify gynecologic anti-cancer compounds using libraries of approved drugs and bioactive compounds (AID 1345084). Further: nearly all actives have a fitted effect of over 55% in size. Further: potency means the concentration at half of the fitted maximal effect. The conditions noted are these: Gynecologic cancer cell panel viability, ATPlite luminescence, 48 h; series mostly up to 57.5 µM. Summed up: (§1)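 In this quantitative HTS, cell killing is estimated from loss of ATP-dependent luciferase light. Cells see five compound concentrations over a 48 h exposure.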
On the technique in general: qHTS replaces the single test concentration by a dilution series.

In assay [2] the test system is Hek293T. The description is as above. The conditions noted are these: Gynecologic cancer cell panel viability, ATPlite luminescence, 48 h, control line for the selectivity index; series mostly up to 57.5 µM. Summed up: as §1
For assay [3], the system named is JEG-3. Described as above. The conditions noted are these: Gynecologic cancer cell panel viability, ATPlite luminescence, 48 h; series mostly up to 57.5 µM. Summed up: as §1
On the technique in general: Cellular ATP, detected with luciferase, serves as a proxy for viable cell number.

The test system of assay [4] is OV90. The description is as above. The conditions noted are these: Gynecologic cancer cell panel viability, ATPlite luminescence, 48 h; series mostly up to 57.5 µM. Summed up:
as §1

Assay [5] deals with PA-1. Described as above. The conditions noted are these: Gynecologic cancer cell panel viability, ATPlite luminescence, 48 h; series mostly up to 57.5 µM. Summed up: as §1
The test system of assay [6] is SKOV3. The assay is described as above. The conditions noted are these: Gynecologic cancer cell panel viability, ATPlite luminescence, 48 h; series mostly up to 57.5 µM. Summed up: as §1
Assay [7] relates to Tov-21-G. The assay is described as above. The conditions noted are these: Gynecologic cancer cell panel viability, ATPlite luminescence, 48 h; series mostly up to 57.5 µM. Summed up:
as §1

Assay [8] deals with Tov112D. Described as above. To be noted: Gynecologic cancer cell panel viability, ATPlite luminescence, 48 h; series mostly up to 57.5 µM. Summed up:
as §1

Assay [9] in a line: Drug repurposing screens with cells derived from glioblastoma tumor samples (AID 1345199). Further: nearly all actives have a fitted effect of over 40% in size. Further: potency means the concentration at half of the fitted maximal effect. On activity, negative = cell killing: on the % scale 0 is the no-effect control and ±100 the full control effect. To be noted: GBM patient neurospheres viability, ATP luminescence, 48 h. Summed up:
(§2)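 Primary testing used CD133+ neurospheres from four GBM patients, seven concentrations, 48 h exposure and ATP-based viability; confirmation added three slower-growing patient lines.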

Assay [10] has as its target Nuclear receptor subfamily 1 group I member 2 (Rattus norvegicus) (UniProt Q9R1A7). The assay is described as follows: qHTS assay for small molecule activators of the rat pregnane X receptor (rPXR) signaling pathway (AID 651751; call rule not given here; further: 0% is about no effect). To be noted: rPXR reporter cells, luciferase (One-Glo), 24 h.
The test system of assay [11] is HeLa. Kind of assay: Primary qHTS to identify gynecologic anti-cancer compounds using libraries of approved drugs and bioactive compounds (AID 1345084). Further: nearly all actives have a fitted effect of over 55% in size. Further: potency means the concentration at half of the fitted maximal effect. To be noted: Gynecologic cancer cell panel viability, ATPlite luminescence, 48 h; series mostly up to 57.5 µM. Summed up:
as §1

Assay [12] has as its system astro. Kind of assay: Drug repurposing screens with cells derived from glioblastoma tumor samples (AID 1345199). Further: nearly all actives have a fitted effect of over 40% in size. Further: potency means the concentration at half of the fitted maximal effect. On activity, negative = cell killing: on the % scale 0 is the no-effect control and ±100 the full control effect. The conditions noted are these: viability, ATP luminescence, 48 h; series mostly up to 45.9 µM. Summed up:
as §2

Setting [13] is: at 45.9 µM (top of the series), tumour line B.
[14] abbreviates: at 45.9 µM (top of the series), tumour line D.
The mark [15] stands for this setting: at 46.1 µM (top of the series), tumour line C.
The mark [16] stands for this setting: at 46 µM (top of the series), tumour line A.
Where [17] appears, read: at 20 µM (top of the series), tumour line C.
Setting [18] is: at 21.2 µM (top of the series), tumour line B.
Setting [19] is: at 21.2 µM (top of the series), tumour line D.

Sequence of Nuclear receptor subfamily 1 group I member 2 (Rattus norvegicus) (Q9R1A7 whole entry, looked up): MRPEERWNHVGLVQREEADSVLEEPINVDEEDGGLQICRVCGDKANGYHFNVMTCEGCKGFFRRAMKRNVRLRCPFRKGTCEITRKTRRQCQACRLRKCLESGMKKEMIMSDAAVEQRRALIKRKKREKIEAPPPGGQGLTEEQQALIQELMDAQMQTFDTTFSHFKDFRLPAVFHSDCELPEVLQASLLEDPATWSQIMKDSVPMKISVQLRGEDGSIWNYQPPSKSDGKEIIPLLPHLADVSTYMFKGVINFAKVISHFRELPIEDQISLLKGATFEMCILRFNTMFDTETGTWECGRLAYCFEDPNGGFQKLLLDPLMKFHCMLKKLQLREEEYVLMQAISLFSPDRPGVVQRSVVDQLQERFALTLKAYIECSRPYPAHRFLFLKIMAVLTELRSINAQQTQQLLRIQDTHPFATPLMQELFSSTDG

`CCCCCCCCCCCCCCCCOP(=O)([O-])OCC[N+](C)(C)C`: the Potency result in assay [1], in assay [2], in [3], in assay [5], in assay [6] and in assay [8] was “inactive” throughout. Further, the Potency in assay [4] and in [7] was 25.1 µM (active) throughout. In addition, the activity, negative = cell killing in [9] (setting [13]) is -7.15%; in assay [9] (setting [14]), -0.719%; in assay [9] (setting [15]), -5.47%.

On to `CC(=O)Oc1ccc(C(c2ccc(OC(C)=O)cc2)c2ccccn2)cc1`, for which the Potency result in assay [1], in [2], in assay [3], in assay [5] and in assay [6] was “inactive” each time. Besides, the figures for the activity, negative = cell killing in assay [9] (setting [13]), in assay [9] (setting [14]) and in assay [9] (setting [16]) were -5.88%, -3.54% and -29.3%, respectively. Moreover, the max response in assay [10] is -3.28%.

Regarding `COc1ccc(OC)c(C(O)CNC(=O)CN)c1` (stereo not drawn), the Potency result in assay [1], in [11], in assay [3], in assay [4], in assay [5] and in assay [6] was “inactive” in each case. Further, the Potency result in [7], in assay [8] and in assay [12] was “inactive” each time. Moreover, the activity, negative = cell killing is -8.51% in [9] (setting [17]); -10.1% in assay [9] (setting [18]); -7.78% in assay [9] (setting [19]); -30.8% in [9] (at 21.3 µM (top of the series), tumour line A).

As to `CCCSS/C(CCO)=C(\C)N(C=O)Cc1cnc(C)nc1N`, the Potency entry in [11], in assay [2], in assay [3], in assay [4], in assay [5] and in [6] was “inactive” throughout. Moreover, the Potency result in assay [7] and in [8] was “inactive” each time. Also, the activity, negative = cell killing in assay [9] (setting [15]) is -24.8%. The Potency in assay [12] is 22.4 µM (active).

`C[n+]1c2cc(N)ccc2cc2ccc(N)cc21` (tested in a mixture with another compound): the Potency in assay [1] was 15.8 µM (active); in assay [11] it was 8.91 µM (active); in [2], 10 µM (active); in [5], 5.01 µM (active); in assay [6] it was 12.6 µM (active); in [7], 28.2 µM (active). Further, the Potency is 35.5 µM (active) in assay [9] (tumour line A), 11.2 µM (active) in [9] (tumour line B), 5.01 µM (active) in [9] (tumour line D) and 11.2 µM (active) in [12]. Moreover, in assay [9] (setting [15]), the activity, negative = cell killing was -16%.

As to `COc1ccc(CCN2CCC(Nc3nc4ccccc4n3Cc3ccc(F)cc3)CC2)cc1`, the Potency in [11] is 28.2 µM (active).

On to `CN=C(NC#N)NCCSCc1csc(N=C(N)N)n1`, for which the Potency result in assay [1], in assay [11], in assay [3], in assay [4], in assay [5] and in [6] was “inactive” throughout. Moreover, the Potency entry in [7] and in assay [8] was “inactive” in each case. Moreover, the activity, negative = cell killing was -9.85% in assay [9] (setting [13]), 14.9% in assay [9] (setting [14]), -18.5% in [9] (setting [16]) and -6.9% in assay [9] (setting [15]).

Consider `Cc1cccc(C)c1NC(=O)CN1CCN(CCCC(c2ccc(F)cc2)c2ccc(F)cc2)CC1`, for which the Potency result in [1], in [2], in assay [3], in assay [7], in assay [8] and in assay [12] was “inactive” each time.

Take `Oc1c(I)cc(I)c2cccnc12`: the Potency entry in assay [11], in assay [2], in assay [3], in assay [4], in assay [6] and in assay [8] was “inactive” each time.

For the compound `COc1c(C)c2c(c(O)c1C/C=C(\C)CCC(=O)O)C(=O)OC2`, the Potency in [1] is 2.82 µM (active); in assay [5] it was 0.282 µM (active); in [7], 1 µM (active). In addition, the Potency result in assay [3] is “inactive”. Besides, in [9] (setting [17]), the activity, negative = cell killing is -18.6%.

On to `CN(C/C=C/c1ccccc1)Cc1cccc2ccccc12`, for which the Potency result in assay [1], in assay [11], in assay [3], in assay [4], in assay [5] and in assay [7] was “inactive” each time. The Potency result in assay [8] and in assay [12] was “inactive” throughout. Besides, the figures for the activity, negative = cell killing in assay [9] (setting [13]), in assay [9] (setting [14]) and in assay [9] (setting [15]) were -26.7%, -18.5% and -27.1%, respectively.

For `Nc1ccn([C@@H]2O[C@H](CO)[C@@H](O)C2(F)F)c(=O)n1`, the Potency entry in [11], in [2], in assay [3] and in assay [7] was “inactive” each time. Moreover, the Potency in [8] was 0.178 µM (active).

For the compound `O=c1[nH]c(=O)n([C@H]2C[C@H](O)[C@@H](CO)O2)cc1C(F)(F)F`, the Potency entry in assay [11], in assay [2], in assay [3], in [4], in assay [6] and in assay [7] was “inactive” in each case. In addition, the Potency result in assay [12] is “inactive”. In addition, the values for the Potency in [5] and in [8] were 8.91 µM (active) and 11.2 µM (active), respectively. The activity, negative = cell killing in assay [9] (setting [14]) was -28.4%; in [9] (setting [15]), -13.3%.

On to `COc1c2occc2c(OC)c2c(=O)cc(C)oc12`, for which the Potency entry in assay [1], in assay [11], in assay [3], in assay [4], in assay [5] and in assay [6] was “inactive” each time. The Potency entry in assay [7], in [8] and in [12] was “inactive” throughout. Besides, the activity, negative = cell killing in [9] (setting [17]) is -11.9%; in assay [9] (setting [18]), -15.3%; in [9] (setting [19]) it was -6.87%.

For the compound `c1ccc(-c2ccc(C(c3ccccc3)n3ccnc3)cc2)cc1` (stereo not drawn), the Potency result in assay [1], in [11], in assay [3], in [4], in assay [5] and in [7] was “inactive” each time. Besides, the Potency result in [8] was “inactive”. In addition, the activity, negative = cell killing in assay [9] (setting [13]) is -29.4%. Further, the results for the Potency in assay [9] (tumour line A) and in assay [9] (tumour line D) were 3.55 µM (active) and 11.2 µM (active), respectively.

As for `CCCCOc1ccc(C(=O)CCN2CCCCC2)cc1`, the Potency entry in assay [11], in assay [3], in [4], in assay [5], in [7] and in assay [8] was “inactive” in each case. The Potency result in [12] was “inactive”. In [9] (setting [17]), the activity, negative = cell killing is -2.49%. Also, in assay [9] (tumour line A), the Potency was 4.47 µM (active).

With `CCOC(=O)COc1ccc2c(C)c(CCN(CC)CC)c(=O)oc2c1Cl`, the Potency result in assay [11], in assay [2], in [3], in [4], in [5] and in assay [8] was “inactive” in each case. Moreover, the Potency result in assay [12] is “inactive”. Besides, the Potency in [6] was 15.8 µM (active); in [9] (tumour line A), 11.2 µM (active). In addition, the results for the activity, negative = cell killing in assay [9] (setting [13]) and in [9] (setting [15]) were -13.9% and -21.4%, respectively.
